According to PubChem BioAssay (NCATS):
Results filed as inconclusive are left out. Values without a mark were called inactive. Calls follow the shape of the dose curve; as a rule, active = well fitted inhibition curve with a large enough effect; inconclusive = small, poorly fitted or top-dose-only effect, or effect the other way; inactive = flat fitted curve, though single readings scatter. Numbered stars: 1 amine (or outer) side, 2 acyl side, 3 side chain; on linkers, the order of the positions; unused ones are H or OH. Bridge positions count the residues as written; N and C are the ends. Square brackets hold non-standard residues; d marks the D form. Peptide text beside a SMILES is read from it. I, II: the chains in the order shown. Actinocin(9to1) = Cc1c2oc3c(C)ccc(C(=O)[*:1])c3nc-2c(C(=O)[*:2])c(N)c1=O; NMeV = CN[C@H](C(=O)O)C(C)C; Sar = CNCC(=O)O

Each molecule was assayed against ATP-dependent 6-phosphofructokinase (Trypanosoma brucei brucei) (UniProt O15648) (assay: qHTS Assay to Find Inhibitors of T. brucei phosphofructokinase: hit validation (AID 492961;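 also: luminescence reports ADP formed as PFK phosphorylates fructose-6-phosphate with ATP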)). Conditions: T. brucei PFK, ADP-Glo luminescence; series mostly up to 51.4 µM; activity change, negative = inhibition: at the top concentration.
Chain of ATP-dependent 6-phosphofructokinase (Trypanosoma brucei brucei) (O15648 whole entry, looked up): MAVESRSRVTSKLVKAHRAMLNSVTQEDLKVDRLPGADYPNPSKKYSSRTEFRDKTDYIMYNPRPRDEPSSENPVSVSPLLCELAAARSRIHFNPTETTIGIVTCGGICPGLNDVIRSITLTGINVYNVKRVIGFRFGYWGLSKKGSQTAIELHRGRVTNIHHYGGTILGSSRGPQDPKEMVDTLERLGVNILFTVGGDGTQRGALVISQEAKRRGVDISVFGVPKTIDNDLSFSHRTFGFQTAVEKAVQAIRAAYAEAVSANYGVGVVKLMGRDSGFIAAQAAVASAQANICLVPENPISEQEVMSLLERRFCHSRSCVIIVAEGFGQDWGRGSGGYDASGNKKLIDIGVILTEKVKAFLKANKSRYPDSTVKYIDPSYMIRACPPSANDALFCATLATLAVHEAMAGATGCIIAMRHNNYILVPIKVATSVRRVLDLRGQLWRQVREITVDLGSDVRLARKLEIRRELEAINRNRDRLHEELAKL
In short: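 Reaction: 0.1 M triethanolamine pH 8.0, 5 mM MgCl2, F6P 0.5 mM, ATP 0.1 mM, PFK 1.25 nM, 45 min RT. Read-out: ADP-Glo luminescence. Analysis: concentration-response fits, classed by r2 and efficacy.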
% is scaled to controls: 0 for no effect and ±100 for the full control effect.

SMILES	activity change, negative = inhibition
C#CCOC(C(=O)OCCN(C)C)(c1ccccc1)c1ccccc1	4.65%
Oc1cccc2cccnc12	-1.44%
CCN(CC)CCOC(=O)C(O)(c1ccccc1)c1ccccc1	4.3%
CC(C)CC(N(C)C)C1(c2ccc(Cl)cc2)CCC1 (stereo not drawn)	6.03%
N[C@@H](Cc1ccc(N(CCCl)CCCl)cc1)C(=O)O	-11%
C[C@]12C/C(=C/O)C(=O)C[C@@H]1CC[C@@H]1[C@@H]2CC[C@@]2(C)[C@H]1CC[C@]2(C)O	-3.79%
O=[N+]([O-])c1cc([As](=O)(O)O)ccc1O	11.6% [at 24.3 µM]
CCN(C(C)=O)c1cccc(-c2ccnc3c(C#N)cnn23)c1	-3.62%
OCCOc1ccccc1	-1.99%
O=P1(NCCCl)OCCCN1CCCl (stereo not drawn)	6.77% [at 24.3 µM]
c1ccc2c(c1)Nc1ccccc1S2	-6.14%
Cc1ccc(-c2nc3ccc(C)cn3c2CC(=O)N(C)C)cc1	-3.7%
CC[N+]1(C)CCCC(OC(=O)C(O)(c2ccccc2)c2ccccc2)C1 (stereo not drawn)	-0.842%
Cn1c(CCCC(=O)O)nc2cc(N(CCCl)CCCl)ccc21	21.1%
CCC(C(N)=O)N1CCCC1=O (stereo not drawn)	9.05%
CC(C)(C)NCC(O)c1cc(Cl)c(N)c(Cl)c1 (stereo not drawn)	14.1%
CCCC1CCCCN1 (stereo not drawn)	0%
CCC(COC(=O)c1cc(OC)c(OC)c(OC)c1)(c1ccccc1)N(C)C (stereo not drawn)	-0.263%
NP(N)(=O)NC(=O)c1ccc(F)cc1	1%
NCCc1cc(O)c(O)cc1O	-17.6%
O=C(NC(O)C(Cl)(Cl)Cl)NC(O)C(Cl)(Cl)Cl (stereo not drawn)	2.25%
CC(C)NCC(O)c1ccccc1Cl (stereo not drawn)	-1.08%
Cc1c2oc3c(C)ccc(C(=O)N[C@@H]4C(=O)N[C@H](C(C)C)C(=O)N5CCC[C@H]5C(=O)N(C)CC(=O)N(C)[C@@H](C(C)C)C(=O)O[C@@H]4C)c3nc-2c(C(=O)N[C@@H]2C(=O)N[C@H](C(C)C)C(=O)N3CCC[C@H]3C(=O)N(C)CC(=O)N(C)[C@@H](C(C)C)C(=O)O[C@@H]2C)c(N)c1=O (I: T[dV]P[Sar][NMeV] / II: T[dV]P[Sar][NMeV]; ester I:1-I:C, II:1-II:C; linker I:N-II:N via Actinocin(9to1))	4.11%
